Records with an inconclusive call do not appear. Entries that show only a call come without a potency. A number with no mark means an inactive call. Activity calls are given as the source filed them. Unless noted, calls follow the shape of the dose curve; as a rule, active = well fitted curve in the direction sought with a large enough effect; inconclusive = small, poorly fitted or top-dose-only effect, or another doubt; inactive = no such curve, though single readings can be large; an effect the other way counts as inactive or inconclusive.
Assays:
[1] = qHTS to identify inhibitors of the type 1 interferon - major histocompatibility complex class I in skeletal muscle: primary screen against the NCATS Pharmaceutical Collection (AID 1347407);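 also: luminescence of HiBiT knocked into endogenous HLA-B as interferon-induced MHC class I level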
How it was run: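 Luminescence from HiBiT-tagged endogenous HLA-B*08:01 served as the read-out of IFN-beta-induced MHC class I in CRISPR-engineered C25cl48 myoblasts. Cells received 4 ng/ml IFN-beta plus compound (high final 46 uM, […]) for 24 h.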

[2] = target: Protein phosphatase 1D (Homo sapiens) (UniProt O15297); assay: RapidFire Mass Spectrometry qHTS Assay for Modulators of WT P53-Induced Phosphatase 1 (WIP1) (AID 1347424);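 also: amount of dephosphorylated VEPPL-S-QETFS peptide product formed by WIP1; series mostly up to about 63 µM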
Protein phosphatase 1D (Homo sapiens), sequence (O15297 whole entry, looked up): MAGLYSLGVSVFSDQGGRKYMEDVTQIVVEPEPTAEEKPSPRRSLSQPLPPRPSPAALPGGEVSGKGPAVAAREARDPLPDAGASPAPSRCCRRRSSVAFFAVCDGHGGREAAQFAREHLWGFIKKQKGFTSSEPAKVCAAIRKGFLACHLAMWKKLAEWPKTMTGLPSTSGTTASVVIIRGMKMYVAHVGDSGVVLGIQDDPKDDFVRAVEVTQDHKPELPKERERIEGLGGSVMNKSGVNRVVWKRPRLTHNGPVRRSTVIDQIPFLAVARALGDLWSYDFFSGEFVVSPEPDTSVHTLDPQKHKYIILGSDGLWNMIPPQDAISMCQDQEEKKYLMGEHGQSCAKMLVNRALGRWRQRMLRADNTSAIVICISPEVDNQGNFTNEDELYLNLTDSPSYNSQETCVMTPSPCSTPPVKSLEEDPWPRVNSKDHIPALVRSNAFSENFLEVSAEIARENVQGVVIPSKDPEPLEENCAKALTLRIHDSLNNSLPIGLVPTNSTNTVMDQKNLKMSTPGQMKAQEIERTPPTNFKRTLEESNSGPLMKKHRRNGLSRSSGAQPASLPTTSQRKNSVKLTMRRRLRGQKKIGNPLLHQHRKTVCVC
How it was run: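 Mass-spectrometric measurement of dephosphorylated peptide after a 5 min room-temperature reaction of 10 nM WIP1 with 2 uM phosphopeptide, following 1 h compound preincubation in 30 mM MgCl2 buffer.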

[3] = target: Protein phosphatase 1D (Homo sapiens) (UniProt O15297); assay: Rhodamine-PBP qHTS Assay for Modulators of WT P53-Induced Phosphatase 1 (WIP1) (AID 1347425)
How it was run: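 The read-out is the change in Rhodamine-PBP fluorescence (f1 - f0, ex 525/em 598 nm) as Pi is released, read each minute for 11 min. Final reaction: 5 nM WIP1, 10 uM phosphopeptide VEPPL-pS-QETFS, 10 uM Rh-PBP, 50 mM Tris-HCl pH 7.5, 30 mM MgCl2. Compound was preincubated with enzyme for 1 hour at room temperature.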

[4] = Primary qHTS for inhibitors of La Crosse Virus (LACV) - induced cell death in SH-SY5Y cells (AID 1508616);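 also: top concentration of the series differs between compounds; higher means more rescue of cells from virus-induced death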
How it was run: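 Cytopathicity rescue screen: compounds pinned onto SH-SY5Y cells, which are then infected with LACV (MOI 0.01) and held 6 days at 37C. Percent activity is scaled between infected DMSO control and uninfected DMSO control.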

[5] = target: Calcium and integrin-binding protein 1 (Homo sapiens) (UniProt Q99828); assay: Primary qHTS for Identification of Calcium Integrin Binding Protein 1 (CIB1) Competitor (AID 1508620);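 also: GST tagged CIB1 binding a fluorescein labelled alphaIIb integrin peptide tracer; top concentration of the series differs between compounds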
Calcium and integrin-binding protein 1 (Homo sapiens), sequence (Q99828 whole entry, looked up): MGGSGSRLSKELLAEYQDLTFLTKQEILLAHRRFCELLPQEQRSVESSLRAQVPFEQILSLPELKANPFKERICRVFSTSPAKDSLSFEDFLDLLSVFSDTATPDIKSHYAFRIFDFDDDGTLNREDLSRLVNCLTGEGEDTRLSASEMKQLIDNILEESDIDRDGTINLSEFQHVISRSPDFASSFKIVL
How it was run: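 Fluorescence polarization competition: CIB1-GST (1 uM final) preincubated with compound 15 min at room temperature, then FITC-labeled alphaIIb peptide (100 nM final) added for another 15 min. Polarization read at Ex 480/Em 540.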

[6] = Primary qHTS for small molecule stabilizers of the endoplasmic reticulum resident proteome: Secreted ER Calcium Modulated Protein (SERCaMP) assay (AID 1508630)
How it was run: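 The SH-SY5Y reporter protocol was run at 3 concentrations up to 38.3 uM (primary) or 11 concentrations (follow-up): 16 h compound, 100 nM thapsigargin for 4 h, then extracellular luciferase luminescence.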

[7] = A High-Content qHTS Against Drug Library for the Identification of Small Molecules that Inhibit DYT1 Early Onset Primary Dystonia-Associated Cell Pathology (AID 1645839; calls by dose curve; also: potency is read from the fitted curve at half-maximal effect)
How it was run: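 Induced EGFP-delE TorsinA cells are imaged after 48 h of compound treatment. Punctate fusion-protein distribution gives the %pathology value, while nuclei counts flag toxicity. Wild-type EGFP-hTOR1A cells define the normal pattern.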

[8] = target: Cytochrome P450 2D6 (Homo sapiens) (UniProt P10635); assay: Cytochrome P450 family 2 subfamily D member 6 (CYP2D6) small molecule antagonists: luciferase biochemical (cell-free) qHTS assay (AID 1645840; active = well fitted curve in the direction sought with a large enough effect in the repeat runs; an effect the other way counts as inactive or inconclusive; also: nearly all actives have a fitted effect of over 55% in size; also: potency is read from the fitted curve at half-maximal effect)
Cytochrome P450 2D6 (Homo sapiens), sequence (P10635 whole entry, looked up): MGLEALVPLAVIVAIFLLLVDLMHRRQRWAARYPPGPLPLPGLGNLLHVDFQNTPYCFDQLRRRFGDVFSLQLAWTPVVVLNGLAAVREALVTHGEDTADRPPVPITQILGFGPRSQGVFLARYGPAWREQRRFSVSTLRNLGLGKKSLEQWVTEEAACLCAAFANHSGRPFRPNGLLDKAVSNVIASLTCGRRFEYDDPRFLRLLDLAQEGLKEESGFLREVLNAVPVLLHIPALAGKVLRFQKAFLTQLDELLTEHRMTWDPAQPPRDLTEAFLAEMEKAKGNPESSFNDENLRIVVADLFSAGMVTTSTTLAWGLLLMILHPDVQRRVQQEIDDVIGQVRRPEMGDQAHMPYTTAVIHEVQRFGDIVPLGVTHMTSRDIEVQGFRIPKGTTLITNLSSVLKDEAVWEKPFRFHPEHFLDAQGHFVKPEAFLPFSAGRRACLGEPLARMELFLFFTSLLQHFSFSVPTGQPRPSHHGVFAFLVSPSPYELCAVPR
How it was run: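 P450-Glo CYP2D6 system: proluciferin substrate converted by enzyme to luciferin, read by luminescence proportional to activity. Enzyme-substrate mix with compound 10 min at room temperature, then NADPH regeneration 1 h before detection reagent.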

[9] = target: Cytochrome P450 2C9 (Homo sapiens) (UniProt P11712); assay: Cytochrome P450 family 2 subfamily C member 9 (CYP2C9) small molecule antagonists: luciferase biochemical (cell-free) qHTS assay (AID 1645842; active = well fitted curve in the direction sought with a large enough effect in the repeat runs; an effect the other way counts as inactive or inconclusive; also: nearly all actives have a fitted effect of over 55% in size; also: potency is read from the fitted curve at half-maximal effect)
Cytochrome P450 2C9 (Homo sapiens), sequence (P11712 whole entry, looked up): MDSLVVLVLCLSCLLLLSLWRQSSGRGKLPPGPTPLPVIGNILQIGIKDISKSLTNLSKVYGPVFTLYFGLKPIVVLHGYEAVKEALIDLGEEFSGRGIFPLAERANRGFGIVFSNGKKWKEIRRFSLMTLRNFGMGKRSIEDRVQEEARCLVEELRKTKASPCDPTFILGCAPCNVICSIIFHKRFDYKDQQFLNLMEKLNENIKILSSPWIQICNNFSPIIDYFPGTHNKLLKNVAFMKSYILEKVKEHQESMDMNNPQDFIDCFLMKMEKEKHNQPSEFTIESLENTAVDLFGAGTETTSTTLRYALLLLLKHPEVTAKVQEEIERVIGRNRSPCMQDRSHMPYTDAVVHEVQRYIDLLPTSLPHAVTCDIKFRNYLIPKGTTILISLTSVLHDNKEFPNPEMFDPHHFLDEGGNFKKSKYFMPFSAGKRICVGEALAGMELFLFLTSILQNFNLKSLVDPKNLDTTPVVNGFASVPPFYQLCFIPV
How it was run: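 P450-Glo CYP2C9 system: proluciferin substrate with enzyme in mix containing 0.4% BSA, 10 min at room temperature, then NADPH regeneration solution added and incubated 1 h at 37C. Detection reagent stopped reaction; luminescence read after 20 min as RLU.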

Row | Structure (SMILES) | Potency [1] | Potency [2] | outcome [3] | outcome [4] | Potency [5] | Potency [6] | Potency [7] | Potency [8] | Potency [9]
1 | Cc1ncc(CO)c(CO)c1O | inactive | inactive | inactive | inactive | inactive | inactive | inactive | inactive | inactive
2 | CC(C)OP(=O)(CP(=O)(OC(C)C)OC(C)C)OC(C)C | inactive | inactive | inactive | inactive | inactive | inactive | inactive | inactive | inactive
3 | C/C=C(/C(=C/C)c1ccc(OC(C)=O)cc1)c1ccc(OC(C)=O)cc1 | inactive | inactive | inactive | inactive | inactive | inactive | 8.91 µM (active) | inactive | 17.4 µM (active)
4 | CCN(CC)CC(=O)Nc1c(C)cccc1C(=O)OC | inactive | inactive | inactive | inactive | inactive | inactive | inactive | inactive | inactive
5 | C[C@@H]1C[C@H]2[C@@H]3CCC4=CC(=O)C=C[C@]4(C)[C@@]3(F)[C@@H](O)C[C@]2(C)[C@@]1(O)C(=O)COC(=O)c1ccncc1 | inactive | inactive | inactive | inactive | inactive | inactive | inactive | 1.23 µM (active) | 2.45 µM (active)
6 | COc1ccc2c(c1)CCCC2=O | inactive | inactive | inactive | inactive | inactive | inactive | inactive | inactive | inactive
7 | Cc1ccc2ccc(Cl)cc2n1 | inactive | inactive | inactive | inactive | inactive | inactive | inactive | inactive | inactive
8 | C#CC(C)(CC)OC(=O)c1ccccc1C(=O)O (stereo not drawn) | inactive | inactive | inactive | inactive | inactive | inactive | inactive | inactive | inactive
9 | CN1Cc2cc(C(=O)N3CCC(C4CCNCC4)CC3)ccc2N[C@@H](CC(=O)O)C1=O | inactive | inactive | inactive | inactive | inactive | inactive | inactive | inactive | inactive
10 | CCCCN(CCN(CCCC)C(=O)N1CCOCC1)C(=O)N1CCOCC1 | inactive | inactive | inactive | inactive | inactive | inactive | inactive | inactive | inactive
11 | O=C(O)CNC(=O)CNC(=O)CNC(=O)CSC(=O)c1ccccc1 | inactive | inactive | inactive | inactive | inactive | inactive | inactive | inactive | inactive
12 | CCOC(=O)O[C@]1(C(=O)OCCl)CC[C@H]2[C@@H]3CCC4=CC(=O)C=C[C@]4(C)[C@H]3[C@@H](O)C[C@@]21C | inactive | inactive | inactive | inactive | inactive | inactive | inactive | inactive | inactive
13 | COc1cc(OC)nc(O[C@H](C(=O)O)C(OC)(c2ccccc2)c2ccccc2)n1 | inactive | inactive | inactive | inactive | inactive | inactive | inactive | inactive | inactive
14 | COc1ccc(CCC(C)=O)cc1 | inactive | inactive | inactive | inactive | inactive | inactive | inactive | inactive | inactive
15 | Cc1sccc1Br | inactive | inactive | inactive | inactive | inactive | inactive | inactive | inactive | inactive
16 | O=c1[nH]c(=O)n([C@H]2O[C@H](CO)[C@@H](O)[C@@H]2O)cc1/C=C\Br | inactive | inactive | inactive | inactive | inactive | inactive | inactive | inactive | inactive
17 | Nc1nc2ccccc2n1Cc1ccc(F)cc1 | inactive | inactive | inactive | inactive | inactive | inactive | inactive | 0.0977 µM (active) | inactive
18 | CC(C)(C)NCC(O)COc1ccccc1OCC1CCCO1 (stereo not drawn) | inactive | inactive | inactive | inactive | inactive | inactive | inactive | 6.17 µM (active) | inactive
19 | Cc1cc(C(C)(C)C)c(O)c(C(C)(C)C)c1 | inactive | inactive | inactive | inactive | inactive | inactive | inactive | inactive | inactive
20 | CCN1CCCC1CN (stereo not drawn) | inactive | inactive | inactive | inactive | inactive | inactive | inactive | inactive | inactive

Row | Structure (SMILES) | Potency [1] | Potency [2] | outcome [3] | outcome [4] | Potency [5] | Potency [6] | Potency [7] | Potency [8] | Potency [9]
21 | CCCc1c2oc(C(=O)O)cc(=O)c2cc2c(=O)cc(C(=O)O)n(CC)c12 | inactive | inactive | inactive | inactive | inactive | inactive | inactive | inactive | inactive
22 | CC(C)(C)c1ccc(C(=O)CCCCl)cc1 | inactive | inactive | inactive | inactive | inactive | inactive | inactive | inactive | inactive
23 | O=C1Nc2cc(Cl)ccc2Oc2ccccc21 | inactive | inactive | inactive | inactive | inactive | inactive | inactive | inactive | inactive
24 | CCCCCCn1c(=O)c2c(ncn2C)n(C)c1=O | inactive | inactive | inactive | inactive | inactive | inactive | inactive | inactive | inactive
25 | CC[N+](CC)(CC)CCOC(=O)C(C1CCCC1)C1CCCC1 | inactive | inactive | inactive | inactive | inactive | inactive | inactive | 3.09 µM (active) | inactive
26 | CCN(CC)C(=O)C1CN2CCc3cc(OC)c(OC)cc3C2CC1OC(C)=O (stereo not drawn) | inactive | inactive | inactive | inactive | inactive | inactive | inactive | inactive | inactive
27 | O=C1CC2(CCCC2)CC(=O)N1 | inactive | inactive | inactive | inactive | inactive | inactive | inactive | inactive | inactive
28 | COc1cc(C(=O)OC(COCCC(C)C)CN2CCOCC2)cc(OC)c1OC (stereo not drawn) | inactive | inactive | inactive | inactive | inactive | inactive | inactive | inactive | 2.19 µM (active)
29 | COc1ccc2nc(SCc3ncc(C)c(OC)c3C)[nH]c2c1 | inactive | inactive | inactive | inactive | inactive | inactive | inactive | 12.3 µM (active) | inactive
30 | COc1ccccc1N1CCN(CC(O)COc2cc(OC)c(OC)c(OC)c2)CC1 (stereo not drawn) | inactive | inactive | inactive | inactive | inactive | inactive | inactive | – | inactive
31 | CC[C@@H]([C@H](C)O)n1ncn(-c2ccc(N3CCN(c4ccc(OC[C@@H]5CO[C@@](Cn6cncn6)(c6ccc(F)cc6F)C5)cc4)CC3)cc2)c1=O | inactive | inactive | inactive | inactive | inactive | inactive | – | inactive | –
32 | COc1ccc2c(c1)c(CC(=O)OC/C=C(\C)CC/C=C(\C)CCC=C(C)C)c(C)n2C(=O)c1ccc(Cl)cc1 | inactive | inactive | inactive | inactive | inactive | inactive | – | 12.3 µM (active) | –
33 | O=C(O)/C=C(\CC(=O)O)C(=O)O | inactive | inactive | inactive | inactive | inactive | inactive | inactive | – | inactive
34 | CC(=O)OCC[N+](C)(C)C | inactive | inactive | inactive | inactive | inactive | inactive | inactive | – | inactive
35 | CC(=O)[C@H]1CC[C@H]2[C@@H]3C=CC4=CC(=O)CC[C@@]4(C)[C@@H]3CC[C@]12C | inactive | inactive | inactive | inactive | inactive | inactive | – | 15.5 µM (active) | –
36 | [O-][n+]1cccc(/C(Cl)=N/OC[C@@H](O)CN2CCCCC2)c1 | inactive | inactive | inactive | inactive | inactive | inactive | – | – | inactive
37 | OCCc1ccccc1 | inactive | inactive | inactive | inactive | inactive | inactive | – | – | inactive
38 | CCCCCC(=O)O[C@]1(C(C)=O)CC[C@H]2[C@@H]3CCC4=CC(=O)CC[C@]4(C)[C@H]3CC[C@@]21C | inactive | inactive | inactive | inactive | inactive | inactive | inactive | 13.8 µM (active) | 4.9 µM (active)
39 | CCCCCCCCCCCCCCCCCCN(C)C | inactive | inactive | inactive | inactive | inactive | inactive | inactive | inactive | inactive

From PubChem BioAssay (NCATS)
